From the supplement of paper PMC7156485
± gives the standard deviation of the averaged measurements.

The molecules below were run on TDF (assay: cell number relative to DMSO (% of DMSO); higher = more cells (less growth inhibition / toxicity)). Settings: concentration: 10 µM; 24 h.
Procedure, shortened: (§1)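 HCC1569 and TDF cells were seeded at 800 per well in 384-well plates in RPMI with 10% FBS and treated with compounds at 10 µM for 24 h at 37 °C, in triplicate. After fixation in 3.7% formaldehyde, cells were stained with a rabbit anti-H1.0 antibody, an AlexaFluor 647 secondary and DAPI, and six fields per well were imaged at ×10. H1.0 nuclear intensity or cell number is given as percent of the plate control, using the median of replicates, with HCC1569 values smoothed for positional effects.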
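Wherever H1.0 immunofluorescence intensity relative to DMSO is given: TDF is a line of transformed human dermal fibroblasts of mesenchymal origin.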
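Wherever cell number relative to DMSO is given: TDF denotes transformed human dermal fibroblasts of mesenchymal origin.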

How did the cell number turn out when `Cc1ccc(CN2C(=O)S/C(=C\c3ccc(Cl)cc3)C2=O)cc1` was run?
Its cell number is 117.

`C=CC(=O)Nc1cc2c(Nc3ccc(F)c(Cl)c3)ncnc2cc1OCCCN1CCOCC1.Cl.Cl` [Canertinib] was tested. Which cell number did it give?
The cell number was 87.4.

`CC(=O)SCC(Cc1ccccc1)C(=O)NCC(=O)OCc1ccccc1` (stereo unspecified) [Racecadotril] was tested. Which cell number did it give?
The cell number was 117.

With `COc1ccc2[nH]c(I)c(CCNC(C)=O)c2c1` [2-Iodomelatonin] as the molecule, how does the cell number read?
The cell number was 111.

For `CCCN(CCC)C(=O)C(CCC(=O)O)NC(=O)c1ccccc1` (stereo unspecified) [Proglumide], which cell number is on record?
Its cell number is 112.

How did the cell number turn out when `O.O=c1c(O)c(-c2ccc(O)cc2O)oc2cc(O)cc(O)c12` was run?
Its cell number is 94.5.

For `Cc1cnc(Nc2ccc(N3CCN(C)CC3)cc2)nc1Nc1cccc(S(=O)(=O)NC(C)(C)C)c1`, which cell number is on record?
The cell number was 98.6.

Which cell number does the source give for `CC(C)(C)c1cc(O)ccc1O` [tert-Butylhydroquinone] here?
The cell number was 97.2.

`O=C(O)c1ccc2ccccc2c1O.OCc1cc(C(O)CNCCCCCCOCCCCc2ccccc2)ccc1O` (stereo unspecified) [Salmeterol xinafoate] was tested. Which cell number did it give?
Its cell number is 100.

For `CCCC(=O)O[C@]1(C(=O)CO)CC[C@H]2[C@@H]3CCC4=CC(=O)CC[C@]4(C)[C@H]3[C@@H](O)C[C@@]21C` [(11beta)-11,21-dihydroxy-3,20-dioxopregn-4-en-17-yl butyrate], which cell number is on record?
Its cell number is 106.

With `CS(=O)c1ccc(-c2nc(-c3ccc(F)cc3)c(-c3ccncc3)[nH]2)cc1.Cl` (stereo unspecified) as the molecule, how does the cell number read?
The cell number was 99.5.

With `C=CC1(C)CC(=O)C2(O)C(C)(O1)C(OC(C)=O)C(O)C1C(C)(C)CCC(O)C12C` (stereo unspecified) [Forskolin] as the molecule, how does the cell number read?
Its cell number is 105 ± 3.9.

With `CCN(CC)CC(=O)Nc1c(C)cccc1C.Cl` [Lidocaine hydrochloride] as the molecule, how does the cell number read?
The cell number was 101.

For `COC(=O)c1ccc2c(c1)nc(NC(=O)c1ccccc1)n2CCCc1ccccc1`, which cell number is on record?
The cell number was 65.7.

With `Cc1cc(I)ccc1Nc1c(C(=O)NOCC2CC2)cc(F)c(F)c1F` as the molecule, how does the cell number read?
The cell number was 95.6.

With `CC#CCOC(=O)c1c(C)nc2sc3c(c2c1N)CCC(O)C3` (stereo unspecified) as the molecule, how does the cell number read?
The cell number was 85.8.

How did the cell number turn out when `CCCCCCCCCCCCCCC(O)C(O)C(N)CO` (stereo unspecified) [Phytosphingosine] was run?
Its cell number is 75.6.

How did the cell number turn out when `CNS(=O)(=O)Cc1ccc2[nH]cc(CCN(C)C)c2c1.O=C(O)CCC(=O)O` [Sumatriptan Succinate] was run?
Its cell number is 106.

Which cell number does the source give for `Cc1cc(Nc2nc(-c3ccccc3)nc3ccccc23)n[nH]1` [GSK-3 Inhibitor XIII] here?
The cell number was 46.1.

For `CCCCCCCC/C=C\CCCCCCCC(N)=O` [(9Z)-9-octadecenamide], which cell number is on record?
Its cell number is 102.

Which cell number does the source give for `O=C(O)CCc1nc(-c2ccccc2)c(-c2ccccc2)o1` [Oxaprozin] here?
Its cell number is 101.

With `COc1cc(CCC(C)=O)ccc1O` [Vannilylacetone] as the molecule, how does the cell number read?
Its cell number is 90.8.

With `COC(=O)Nc1nc2ccc(C(=O)c3cccs3)cc2[nH]1` [Nocodazole] as the molecule, how does the cell number read?
The cell number was 10.9.

`CC(c1cc2ccccc2s1)N(O)C(N)=O` (stereo unspecified) [Zileuton] was tested. Which cell number did it give?
Its cell number is 98.4.

How did the cell number turn out when `Cc1ccc(N(CC2=NCCN2)c2cccc(O)c2)cc1` [Phentolamine] was run?
Its cell number is 100.

`CN(Cc1cnc2nc(N)nc(N)c2n1)c1ccc(C(=O)NC(CCC(=O)O)C(=O)O)cc1` (stereo unspecified) [Methotrexate] was tested. Which cell number did it give?
Its cell number is 86.5.

What follows are molecules tested on TDF (assay: H1.0 immunofluorescence intensity relative to DMSO (% of DMSO); higher = stronger H1.0 induction, active = 120 or more). Settings: concentration: 10 µM; 24 h.
Procedure, shortened: as §1

With `CCCCCCCCCCCCCCCC(=O)NC(COP(=O)(O)O)C(=O)O` (stereo unspecified) as the molecule, how does the H1.0 immunofluorescence intensity read?
Its H1.0 immunofluorescence intensity is 92 (inactive).

`COc1c2occc2cc2ccc(=O)oc12` [Xanthotoxin] was tested. Which H1.0 immunofluorescence intensity did it give?
Its H1.0 immunofluorescence intensity is 106 (inactive).

Which H1.0 immunofluorescence intensity does the source give for `CCOC(=O)c1csc(Nc2ccc(Cl)cc2)n1` [ethyl 2-(4-chloroanilino)-1,3-thiazole-4-carboxylate] here?
Its H1.0 immunofluorescence intensity is 99.7 (inactive).

How did the H1.0 immunofluorescence intensity turn out when `Brc1c(Br)c(Br)c2n[nH]nc2c1Br` [TBB - 4,5,6,7-Tetrabromobenzotriazole] was run?
The H1.0 immunofluorescence intensity was 99.2 (inactive).

`O=C(O)Cc1nn(Cc2nc3cc(C(F)(F)F)ccc3s2)c(=O)c2ccccc12` was tested. Which H1.0 immunofluorescence intensity did it give?
Its H1.0 immunofluorescence intensity is 93.4 (inactive).

With `Br.Br.NC(N)=NCCSSCCN=C(N)N` [Guanidinoethyl disulfide dihydrobromide] as the molecule, how does the H1.0 immunofluorescence intensity read?
The H1.0 immunofluorescence intensity was 96.5 (inactive).

Which H1.0 immunofluorescence intensity does the source give for `Br.Br.N=C(N)SCCc1cccc(CCSC(=N)N)c1` [1,3-PBIT dihydrobromide] here?
The H1.0 immunofluorescence intensity was 97.4 (inactive).

`NC(Cc1cccc(-c2ccccc2CP(=O)(O)O)c1)C(=O)O` (stereo not drawn) [Phenylbenzene-omega-phosphono-alpha-amino acid] was tested. Which H1.0 immunofluorescence intensity did it give?
The H1.0 immunofluorescence intensity was 89.5 (inactive).

`CCCCCCCCCCCCCCCC(=O)NCCO` [Palmitoylethanolamide] was tested. Which H1.0 immunofluorescence intensity did it give?
The H1.0 immunofluorescence intensity was 92.4 (inactive).

`Oc1ccc(C=Cc2cc(O)cc(O)c2)cc1` [Resveratrol] was tested. Which H1.0 immunofluorescence intensity did it give?
The H1.0 immunofluorescence intensity was 99.5 (inactive).

Which H1.0 immunofluorescence intensity does the source give for `CCCCCCCCCCCCCC(=O)NC(C)C(O)c1ccccc1` [D-erythro MAPP] here?
The H1.0 immunofluorescence intensity was 100 (inactive).

With `CC=CCC=CCCC(=O)C1OC1C(N)=O` (stereo unspecified) [Cerulenin] as the molecule, how does the H1.0 immunofluorescence intensity read?
The H1.0 immunofluorescence intensity was 97.8 (inactive).

How did the H1.0 immunofluorescence intensity turn out when `Cc1ccc(C(=O)c2ccc(CC(=O)O)n2C)cc1` [Tolmetin] was run?
Its H1.0 immunofluorescence intensity is 104 (inactive).

With `CCCN1CCCC[C@H]1C(=O)Nc1c(C)cccc1C.Cl.O` as the molecule, how does the H1.0 immunofluorescence intensity read?
The H1.0 immunofluorescence intensity was 99 (inactive).

With `Cc1ccc(CN2C(=O)S/C(=C\c3ccc(Cl)cc3)C2=O)cc1` as the molecule, how does the H1.0 immunofluorescence intensity read?
The H1.0 immunofluorescence intensity was 98.2 (inactive).

For `C=CC(=O)Nc1cc2c(Nc3ccc(F)c(Cl)c3)ncnc2cc1OCCCN1CCOCC1.Cl.Cl` [Canertinib], which H1.0 immunofluorescence intensity is on record?
Its H1.0 immunofluorescence intensity is 108 (inactive).

For `CC(=O)SCC(Cc1ccccc1)C(=O)NCC(=O)OCc1ccccc1` (stereo unspecified) [Racecadotril], which H1.0 immunofluorescence intensity is on record?
The H1.0 immunofluorescence intensity was 91.5 (inactive).

How did the H1.0 immunofluorescence intensity turn out when `COc1ccc2[nH]c(I)c(CCNC(C)=O)c2c1` [2-Iodomelatonin] was run?
The H1.0 immunofluorescence intensity was 92 (inactive).

With `CCCN(CCC)C(=O)C(CCC(=O)O)NC(=O)c1ccccc1` (stereo unspecified) [Proglumide] as the molecule, how does the H1.0 immunofluorescence intensity read?
Its H1.0 immunofluorescence intensity is 88.6 (inactive).

Which H1.0 immunofluorescence intensity does the source give for `O.O=c1c(O)c(-c2ccc(O)cc2O)oc2cc(O)cc(O)c12` here?
The H1.0 immunofluorescence intensity was 100 (inactive).

`Cc1cnc(Nc2ccc(N3CCN(C)CC3)cc2)nc1Nc1cccc(S(=O)(=O)NC(C)(C)C)c1` was tested. Which H1.0 immunofluorescence intensity did it give?
The H1.0 immunofluorescence intensity was 97.9 (inactive).

With `CC(C)(C)c1cc(O)ccc1O` [tert-Butylhydroquinone] as the molecule, how does the H1.0 immunofluorescence intensity read?
Its H1.0 immunofluorescence intensity is 96.4 (inactive).

`O=C(O)c1ccc2ccccc2c1O.OCc1cc(C(O)CNCCCCCCOCCCCc2ccccc2)ccc1O` (stereo unspecified) [Salmeterol xinafoate] was tested. Which H1.0 immunofluorescence intensity did it give?
Its H1.0 immunofluorescence intensity is 97.5 (inactive).

How did the H1.0 immunofluorescence intensity turn out when `CCCC(=O)O[C@]1(C(=O)CO)CC[C@H]2[C@@H]3CCC4=CC(=O)CC[C@]4(C)[C@H]3[C@@H](O)C[C@@]21C` [(11beta)-11,21-dihydroxy-3,20-dioxopregn-4-en-17-yl butyrate] was run?
The H1.0 immunofluorescence intensity was 84.9 (inactive).

For `CS(=O)c1ccc(-c2nc(-c3ccc(F)cc3)c(-c3ccncc3)[nH]2)cc1.Cl` (stereo unspecified), which H1.0 immunofluorescence intensity is on record?
Its H1.0 immunofluorescence intensity is 94.5 (inactive).

`C=CC1(C)CC(=O)C2(O)C(C)(O1)C(OC(C)=O)C(O)C1C(C)(C)CCC(O)C12C` (stereo unspecified) [Forskolin] was tested. Which H1.0 immunofluorescence intensity did it give?
Its H1.0 immunofluorescence intensity is 88.8 (inactive).

Which H1.0 immunofluorescence intensity does the source give for `CCN(CC)CC(=O)Nc1c(C)cccc1C.Cl` [Lidocaine hydrochloride] here?
The H1.0 immunofluorescence intensity was 89 (inactive).

`COC(=O)c1ccc2c(c1)nc(NC(=O)c1ccccc1)n2CCCc1ccccc1` was tested. Which H1.0 immunofluorescence intensity did it give?
Its H1.0 immunofluorescence intensity is 94.6 (inactive).

`Cc1cc(I)ccc1Nc1c(C(=O)NOCC2CC2)cc(F)c(F)c1F` was tested. Which H1.0 immunofluorescence intensity did it give?
Its H1.0 immunofluorescence intensity is 91.1 (inactive).

Which H1.0 immunofluorescence intensity does the source give for `CC#CCOC(=O)c1c(C)nc2sc3c(c2c1N)CCC(O)C3` (stereo unspecified) here?
Its H1.0 immunofluorescence intensity is 99.5 (inactive).

With `CCCCCCCCCCCCCCC(O)C(O)C(N)CO` (stereo unspecified) [Phytosphingosine] as the molecule, how does the H1.0 immunofluorescence intensity read?
The H1.0 immunofluorescence intensity was 124 (active).

For `CNS(=O)(=O)Cc1ccc2[nH]cc(CCN(C)C)c2c1.O=C(O)CCC(=O)O` [Sumatriptan Succinate], which H1.0 immunofluorescence intensity is on record?
The H1.0 immunofluorescence intensity was 90.9 (inactive).

With `Cc1cc(Nc2nc(-c3ccccc3)nc3ccccc23)n[nH]1` [GSK-3 Inhibitor XIII] as the molecule, how does the H1.0 immunofluorescence intensity read?
Its H1.0 immunofluorescence intensity is 112 (inactive).

Which H1.0 immunofluorescence intensity does the source give for `CCCCCCCC/C=C\CCCCCCCC(N)=O` [(9Z)-9-octadecenamide] here?
The H1.0 immunofluorescence intensity was 102 (inactive).

With `O=C(O)CCc1nc(-c2ccccc2)c(-c2ccccc2)o1` [Oxaprozin] as the molecule, how does the H1.0 immunofluorescence intensity read?
The H1.0 immunofluorescence intensity was 96.9 (inactive).

How did the H1.0 immunofluorescence intensity turn out when `COc1cc(CCC(C)=O)ccc1O` [Vannilylacetone] was run?
Its H1.0 immunofluorescence intensity is 95.6 (inactive).

How did the H1.0 immunofluorescence intensity turn out when `COC(=O)Nc1nc2ccc(C(=O)c3cccs3)cc2[nH]1` [Nocodazole] was run?
Its H1.0 immunofluorescence intensity is 157 (active).

With `CC(c1cc2ccccc2s1)N(O)C(N)=O` (stereo unspecified) [Zileuton] as the molecule, how does the H1.0 immunofluorescence intensity read?
The H1.0 immunofluorescence intensity was 94.2 (inactive).

Which H1.0 immunofluorescence intensity does the source give for `Cc1ccc(N(CC2=NCCN2)c2cccc(O)c2)cc1` [Phentolamine] here?
Its H1.0 immunofluorescence intensity is 99.7 (inactive).

Which H1.0 immunofluorescence intensity does the source give for `CN(Cc1cnc2nc(N)nc(N)c2n1)c1ccc(C(=O)NC(CCC(=O)O)C(=O)O)cc1` (stereo unspecified) [Methotrexate] here?
Its H1.0 immunofluorescence intensity is 92.8 (inactive).
